The source of these data is PubChem BioAssay (NCI).

Molecules are shown by their SMILES. Values joined by “and” are separate entries in the source; they are usually repeats but may differ in a detail not shown here. Equal entries are not always repeated. This is part of a sample that, as a whole, favours compounds with a hit. Of some 83,000 tested, about 20% had one in any assay.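 Percent growth is the endpoint: 0 to 100 indicates growth inhibition (40 means 60% inhibition), 0 means no net growth, and negative values indicate cell death.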 Active and inactive are the calls of the source. The calls were made as follows: active = growth percent below 10; inactive = the rest.

The assay relates to HL-60(TB) leukemia. Put plainly: NCI-60 one-dose screen, 48 h (100 = growth as untreated, 0 = no growth, -100 = all killed). Conditions: 10 µM unless noted.
On to `CCCCCCCCCCCCCCCCCCOP(=O)([O-])OC1CC[N+](C)(C)CC1`, for which the growth is -22.6% (active) and -37.1% (active). Take `N#Cc1c(NC(=O)c2ccco2)[n+]([O-])c2ccccc2[n+]1[O-]`: the growth was 81.4% (inactive). Consider `Cc1cccc(C)c1NC(=O)CSC(=S)N1CCCCC1`, for which the growth was 73.2% (inactive). Regarding `COC1=CC(c2ccc[nH]2)=N/C1=C\c1[nH]c(C)c(C(=O)OCc2ccccc2)c1C`, the growth was -8.78% (active). Under `C=CCn1c(SCC(=O)Nc2ccc(C(=O)/C=C/c3cc4cc(OC)ccc4nc3Cl)cc2)nnc1-c1ccc(Br)cc1` stands 81.3% (inactive); under `Nc1nc(Cl)nc2c1ncn2C1OC(CO)C(O)C1O` (centres undefined), -20.7% (active) and -3.23% (active); under `CCCCNc1ccc(C#N)c(OCCN(CC)CC)c1`, 88.8% (inactive).

In the case of `Cc1oc(-c2ccc(Cl)cc2)nc1/C=C/C(=O)c1ccccc1`, the growth is 97.1% (inactive). The figure for `COC(=O)/C=C1/SC(=Nc2ccc(C)cc2)N(CCc2c[nH]c3ccc(O)cc23)C1=O` is 49.3% (inactive); for `FC(F)(F)c1cccc(-c2[nH]ncc2-c2nnnn2-c2ccccc2)c1` it is 3.68% (active). On to `OCCOCCN(Cc1ccccn1)Cc1cc(I)cc(I)c1O`, for which the growth was 63.3% (inactive). Under `O=C(c1cc2ccccc2o1)c1nn(-c2ccccc2)/c(=N/N=Cc2cn(-c3ccccc3)nc2-c2cc3ccccc3oc2=O)s1` stands 98.2% (inactive); under `O=C(O)CCCN1C(=O)C2C3CCC(C3)C2C1=O` (centres undefined), 116% (inactive).

For `Cc1ccc(S(N)(=O)=O)cc1Cl`, the growth was 79.8% (inactive).

Regarding `CCNS(=O)(=O)c1ncnc2nc[nH]c12`, the growth is 112% (inactive). Consider `CCCCCCCCCCCCCCCCCCOc1ccccc1N`, for which the growth was 2.15% (active). With `COc1cc(/C=C\c2cc(/C=C\c3ccc(O)c(OC)c3)n(C(=O)Nc3ccc(C(F)(F)F)cc3)n2)ccc1O`, the growth was 15.2% (inactive). Under `CC(C)(C)[Si](C)(C)OC1[C@@H](O[Si](C)(C)C(C)(C)C)[C@@H](CNC(=O)NC(=O)C(F)(F)F)O[C@H]1n1cnc2c(NC(=O)Nc3ccccc3)ncnc21` (some centres undefined) stands -52.6% (active); under `COc1ccc(S(=O)(=O)Nc2cc(/C=C\c3cc(OC)c(OC)c(OC)c3)cc(OC)c2OC)cc1`, -42.1% (active). As to `COc1ccccc1/C=C/C(=O)/C=C/c1ccccc1OC`, the growth was 15.1% (inactive) and 18.7% (inactive). The figure for `CC[C@]12C=CCN3CC[C@@]4(c5cc(NC(=O)CCC(=O)O[C@H]6CC[C@H]7[C@@H]8CCC9=CC(=O)CC[C@@H]9[C@H]8CC[C@]67C)c(OC)cc5N(C)[C@H]4[C@@](O)(C(=O)OC)[C@@H]1OC(C)=O)[C@@H]32` is 62.5% (inactive); for `Cc1ccc(Nn2c(SCC(=O)Nc3nc(-c4ccccc4)cs3)nc(C)c2C)cc1` it is 63.8% (inactive); for `O=c1c2c([nH]c3ccccc13)CCCC2` it is 97.6% (inactive) and 5.42% (active). Turning to `COc1ccc(C(=O)c2no[n+]([O-])c2C(=O)c2ccc(OC)cc2)cc1`, the growth was -79.7% (active). The figure for `COc1cc(OCc2cccc(Br)c2C)cc(OC)c1C=O` is 92.6% (inactive). Under `COc1ccc(/C=N\NC(=O)c2cc(-c3ccc(Br)cc3)n(-c3ccc(S(N)(=O)=O)cc3)n2)cc1` stands 33.5% (inactive); under `N#Cc1c(Nc2ccccc2)nn2cc(-c3nc4ccccc4s3)c(N)nc12`, 100% (inactive); under `COc1ccc2c(c1)C(=O)/C(=C/c1cccc(OCC(=O)Nc3nc(C)c(C)s3)c1)O2`, -79.3% (active).

Take `COc1cc(N=C2C(=O)N(Cc3ccccc3)c3ccccc32)cc(OC)c1OC`: the growth is 69.9% (inactive). The figure for `COc1ccc(-c2cc(-c3cc4ccccc4oc3=O)n(-c3ccccc3)n2)cc1` is 91.6% (inactive). `CCOC(=O)NC(/C=C/c1ccccc1)NC(=O)OCC`: the growth was 103% (inactive). Consider `COC(=O)C1=C(C(=O)ONCCN(C)C)C2C=CC1(C(Cc1ccccc1)Nc1ccc(F)cc1)O2` (centres undefined), for which the growth was 35.8% (inactive). Under `CCN1/C(=C\c2cc[n+](CC)c3ccccc23)C=Cc2ccccc21` stands 5.97% (active); under `Cn1c(N)c(N=O)c(=O)n(C)c1=O`, 105% (inactive) and 89.8% (inactive). For `CCOC(=O)Nc1ccc(-c2nc(-c3cccc(OC)c3)c(-c3ccnc(Br)c3)[nH]2)cc1`, the growth was -18.7% (active). The figure for `O=C1NC(=S)NC(=O)C1=Cc1cccc(C=C2C(=O)NC(=S)NC2=O)c1` is 101% (inactive); for `O=C(Nc1ccc(CN2CCc3nc4cc(O)c(O)cc4cc32)cc1)c1ccc(Cl)c(Cl)c1` it is 114% (inactive).

For `C=CCn1c(SCC(=O)Nc2ccc(C(=O)/C=C/c3cc(OC)c(OC)c(OC)c3)cc2)nnc1-c1ccccc1`, the growth is 71.8% (inactive). Under `COc1ccc2c(c1)c(-c1noc(C(=O)c3cn(C)c4ccc(Br)cc34)n1)cn2C` stands 84.4% (inactive).
